# About 83,000 compounds went through this panel and 20% of them were active in at least one assay; those are over-represented in the sample as a whole.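 Plates (96-well) were seeded with cells, treated with compound at one concentration, and incubated for 48 hours before percent growth was determined.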 Active and inactive are the calls of the source. How the source made its calls: active means growth percent below 10; inactive means the rest.
# Test system: RPMI-8226 leukemia
# Assay: NCI-60 one-dose screen, 48 h (100 = growth as untreated, 0 = no growth, -100 = all killed)
# Settings: 10 µM
row,Structure (SMILES),growth
1,CC[C@@]12CC(C(=O)OC)=C3Nc4cc5c(cc4[C@@]34CCN(C[C@H]3O[C@H]31)[C@@H]24)[C@@H]1[C@H](O5)[C@@H](O)[C@@]2(CC)CC(C(=O)OC)=C3Nc4cc(OC)ccc4[C@@]34CCN1[C@@H]24,0.732% (active)
2,CCOP(=O)(CC(F)(F)C(F)(F)F)OCC,7.92% (active)
3,CC1=C2C(=C[C@@](C)(COP(=O)(Oc3ccccc3)Oc3ccccc3)[C@@H]2O)C(=O)[C@@](C)(O)C12CC2,9.34% (active)
4,CC(=O)Oc1ccccc1C(=O)NC([Se])=NC1CCCCC1,27.9% (inactive)
5,C[C@H]1[C@H](OC(=O)CCC(=O)N(CCCc2cn(-c3ccc(CN4CCOCC4)cc3)nn2)CCNc2ccnc3cc(Cl)ccc23)O[C@@H]2OC3(C)CC[C@H]4[C@H](C)CC[C@@H]1[C@@]24OO3,3.71% (active)
6,O=C(/C=C/c1ccc(Cl)cc1)c1nc2ccccc2n1Cc1ccc(F)cc1,-20.2% (active)
7,CC1=C(CCC=O)C2=C(C)C3(CC3)[C@@](C)(O)C(=O)C2=C1,1.91% (active)
8,O=C(NC([Se])=NC1CCCCC1)c1ccc2c(c1)OCO2,63% (inactive)
9,C[C@H]1[C@H](OC(=O)CCC(=O)N(CCCc2cn(-c3ccc(C#N)cc3)nn2)CCNc2ccnc3cc(Cl)ccc23)O[C@@H]2OC3(C)CC[C@H]4[C@H](C)CC[C@@H]1[C@@]24OO3,27% (inactive)
10,C[C@H]1[C@@H](Oc2ccc(-c3cn(-c4ccnc5cc(Cl)ccc45)nn3)cc2)O[C@@H]2OC3(C)CC[C@H]4[C@H](C)CC[C@@H]1[C@@]24OO3,23% (inactive)
11,COc1ccc(/C=C/C(=O)c2nc3ccccc3n2Cc2ccc(Br)cc2)cc1,22.5% (inactive)
12,COC(=O)CCn1c(-c2ccc(-n3cc(-c4ccc(O[C@H]5O[C@@H]6OC7(C)CC[C@H]8[C@H](C)CC[C@@H]([C@H]5C)[C@@]68OO7)cc4)nn3)cc2)nc2ccccc21,20.3% (inactive)
13,C[C@H]1[C@H](OC(=O)CCC(=O)N(CCCc2cn(-c3ccc([N+](=O)[O-])cc3)nn2)CCNc2ccnc3cc(Cl)ccc23)O[C@@H]2OC3(C)CC[C@H]4[C@H](C)CC[C@@H]1[C@@]24OO3,28.7% (inactive)

# Test system: OVCAR-8 ovarian
# Assay: as above
# Settings: 10 µM
row,Structure (SMILES),growth
1,O=C(/C=C/c1ccco1)c1nc2ccccc2n1Cc1ccc(Br)cc1,46.7% (inactive)
2,O=C(/C=C/c1ccco1)c1nc2ccccc2n1Cc1ccc(F)cc1,70.1% (inactive)
3,COc1cc2cc(C(=O)N3C[C@@H](CCl)c4c3cc(OC(=O)N3CCN(C)[C@@H]5CSSC[C@@H]53)c3ccccc43)[nH]c2c(OC)c1OC,-3.43% (active)
4,C#CC[Se]C(=O)c1ccc2n[se]nc2c1,74.9% (inactive)
5,O=C(/C=C/c1ccc(Cl)cc1Cl)c1nc2ccccc2n1Cc1ccc(F)cc1,56% (inactive)
6,O=C(/C=C/c1ccc(Cl)cc1)c1nc2ccccc2n1Cc1ccc(Br)cc1,66% (inactive)
7,CCOP(=O)(OCC)C(NC(C)=O)C(=O)SCCN (configuration not stated),109% (inactive)
8,COc1cc2cc(C(=O)N3C[C@@H](CCl)c4c3cc(OC(=O)N3CCN(C)[C@@H]5CSSC[C@H]53)c3ccccc43)[nH]c2c(OC)c1OC,-30.2% (active)
9,COc1ccc2cc([C@H](C)C(=O)[Se]CCC#N)ccc2c1,-82.9% (active)
10,CC12OOC(C)(OO1)C2CCC(=O)OCCNc1ccnc2cc(Cl)ccc12 (configuration not stated),68% (inactive)
11,CC(C)N=C([Se])NC(=O)c1cccs1,-36.8% (active)
12,Cc1ccc2[nH]c(=S)n(-c3ccc(F)cc3)c(=O)c2c1,103% (inactive)
13,CCOC(=O)C1=C(Nc2ccccc2)C(=O)OC12C(=O)Nc1ccccc12 (configuration not stated),105% (inactive)
14,CC12CCC3(CCC(=O)NCCCNc4ccnc5cc(Cl)ccc45)[C@@](C)(OO[C@]3(C)O1)O2,-1.11% (active)
15,CC[C@]12C=CCN3CC[C@@]4(c5ccc(OC)cc5N(C)[C@H]4[C@@](O)(C(=O)OC)[C@@H]1OC(=O)CCCC[P+](C1CCCCC1)(C1CCCCC1)C1CCCCC1)[C@@H]32,-6.33% (active)
16,CC(=O)Oc1ccccc1C(=O)[Se]C(=NC(C)C)NC(C)C,-86.3% (active)
17,COCCOCCOCCOc1ccc(-n2cc(CCCN(CCNc3ccnc4cc(Cl)ccc34)C(=O)CCC(=O)O[C@@H]3O[C@@H]4OC5(C)CC[C@H]6[C@H](C)CC[C@@H]([C@H]3C)[C@@]46OO5)nn2)cc1,20.9% (inactive)
18,C[C@H]1[C@@H](CC(=O)N[C@@H](Cc2coc3ccccc23)B(O)O)O[C@@H]2OC3(C)CC[C@H]4[C@H](C)CC[C@@H]1[C@@]24OO3,-6.75% (active)
19,COP(=O)(CC(F)(F)C(F)(F)F)OC,-75.6% (active)
20,CC12OOC(C)(OO1)C2CCC(=O)NCCNc1ccnc2cc(Cl)ccc12 (configuration not stated),97.6% (inactive)

row,Structure (SMILES),growth
1,CC[C@]12C=CCN3CC[C@@]4(c5ccc(OC)cc5N(C)[C@H]4[C@@](O)(C(=O)OC)[C@@H]1OC(=O)CCC[P+](c1ccc(C)cc1)(c1ccc(C)cc1)c1ccc(C)cc1)[C@@H]32,-85% (active)
2,CC(C)N=C([Se])NC(=O)c1ccccc1,-65.2% (active)
3,CC[C@]12C=CCN3CC[C@@]4(c5ccc(OC)cc5N(C)[C@H]4[C@@](O)(C(=O)OC)[C@@H]1OC(=O)CCC[P+](C1CCCCC1)(C1CCCCC1)C1CCCCC1)[C@@H]32,1.19% (active)
4,CC1=C(COCCOC(=O)c2ccc(S(=O)(=O)F)cc2)C2=C(C)C3(CC3)[C@@](C)(O)C(=O)C2=C1,-0.659% (active)
5,CC[C@]12C=CCN3CC[C@@]4(c5ccc(OC)cc5N(C)[C@H]4[C@@](O)(C(=O)OC)[C@@H]1OC(=O)CCCC[P+](c1ccc(OC)cc1)(c1ccc(OC)cc1)c1ccc(OC)cc1)[C@@H]32,-90.2% (active)
6,CC1=C(CCC=NNC(N)=O)C2=C(C)C3(CC3)[C@@](C)(O)C(=O)C2=C1,-58.7% (active)
7,CC[C@@]12CC(C(=O)OC)=C3Nc4cc5c(cc4[C@@]34CCN(C[C@H]3O[C@H]31)[C@@H]24)[C@@H]1[C@H](O5)[C@@H](O)[C@@]2(CC)CC(C(=O)OC)=C3Nc4cc(OC)ccc4[C@@]34CCN1[C@@H]24,25.5% (inactive)
8,CCOP(=O)(CC(F)(F)C(F)(F)F)OCC,-80.2% (active)
9,CC1=C2C(=C[C@@](C)(COP(=O)(Oc3ccccc3)Oc3ccccc3)[C@@H]2O)C(=O)[C@@](C)(O)C12CC2,-68.5% (active)
10,CC(=O)Oc1ccccc1C(=O)NC([Se])=NC1CCCCC1,-56.4% (active)
11,C[C@H]1[C@H](OC(=O)CCC(=O)N(CCCc2cn(-c3ccc(CN4CCOCC4)cc3)nn2)CCNc2ccnc3cc(Cl)ccc23)O[C@@H]2OC3(C)CC[C@H]4[C@H](C)CC[C@@H]1[C@@]24OO3,19.4% (inactive)
12,O=C(/C=C/c1ccc(Cl)cc1)c1nc2ccccc2n1Cc1ccc(F)cc1,17.1% (inactive)
13,CC1=C(CCC=O)C2=C(C)C3(CC3)[C@@](C)(O)C(=O)C2=C1,-73.4% (active)
14,O=C(NC([Se])=NC1CCCCC1)c1ccc2c(c1)OCO2,37.7% (inactive)
15,C[C@H]1[C@H](OC(=O)CCC(=O)N(CCCc2cn(-c3ccc(C#N)cc3)nn2)CCNc2ccnc3cc(Cl)ccc23)O[C@@H]2OC3(C)CC[C@H]4[C@H](C)CC[C@@H]1[C@@]24OO3,22.3% (inactive)
16,C[C@H]1[C@@H](Oc2ccc(-c3cn(-c4ccnc5cc(Cl)ccc45)nn3)cc2)O[C@@H]2OC3(C)CC[C@H]4[C@H](C)CC[C@@H]1[C@@]24OO3,16% (inactive)
17,COc1ccc(/C=C/C(=O)c2nc3ccccc3n2Cc2ccc(Br)cc2)cc1,77.5% (inactive)
18,COC(=O)CCn1c(-c2ccc(-n3cc(-c4ccc(O[C@H]5O[C@@H]6OC7(C)CC[C@H]8[C@H](C)CC[C@@H]([C@H]5C)[C@@]68OO7)cc4)nn3)cc2)nc2ccccc21,9.58% (active)
19,C[C@H]1[C@H](OC(=O)CCC(=O)N(CCCc2cn(-c3ccc([N+](=O)[O-])cc3)nn2)CCNc2ccnc3cc(Cl)ccc23)O[C@@H]2OC3(C)CC[C@H]4[C@H](C)CC[C@@H]1[C@@]24OO3,23.7% (inactive)

# From PubChem BioAssay (NCI)
